From PubChem BioAssay AID2417 (National Center for Advancing Translational Sciences (NCATS), 2010)
Among all 140,000 compounds or so, about 4,300 (3.1%) were called active. Inconclusive results (about 21%) are left out. The list comes from a sample in which actives are over-represented; it also holds similar structures and randomly drawn compounds. A number with no mark means an inactive call.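 How the source made its calls: active means readout at or below -70, meaning at least 70% loss of cells showing the perinucleolar compartment, a nuclear body marking cancer cells; inconclusive means readout between -30 and a set limit; inactive means the rest.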

test: High Content Assay for Compounds that inhibit the Assembly of the Perinucleolar Compartment; settings: PC3M PTB-GFP, PNC prevalence imaging, 16 h; at 10 µM; active compounds read low;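 further: plate controls were DMSO wells for no effect and camptothecin positive control wells for full effect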
Source text: High Content Assay for Compounds that inhibit the Assembly of the Perinucleolar Compartment NIH Chemical Genomics Center [NCGC] NIH Molecular Libraries Probe Centers Network [MLPCN] MLPCN Grant: MH082371-01A2 Assay Submitter (PI): Sui Huang, Northwestern University, Feinberg School of Medicine, Cell and Molecular Biology, Chicago, Illinois. The perinucleolar compartment (PNC) is a non-membrane-bound nuclear subdomain that is associated with but structurally distinct from the nucleolus. The PNC is a heritable trait, in which the number of PNCs per cell in daughter cells often mimics that of their mother cells. The PNC is heterogeneous in shape, is stable through interphase, disassembles during mitosis, and reassembles in early G1. The PNC is concentrated with newly synthesized RNA polymerase III (pol III) RNAs (MRP RNA, RNAse P H1 RNA, hY RNAs[hY1, 2, 5], Alu RNA, and SRP [7SL] RNA) and RNA binding proteins (nucleolin, PTB, CUG-BP, KSRP, Raver1, Raver2, and Rod). […] Extensive in vitro studies have shown that the PNC is unique to tumor cells and preferentially forms in tumor cells derived from solid tissues. Examination of cancer cell lines from various origins and malignant capacities has shown that PNC prevalence correlates with the malignancy of tumors and has the potential to be developed as a pan-cancer prognostic marker. […] Although the PNC is associated with a DNA locus and a handful of components have been identified, much remains to be investigated regarding the structure and function of the PNC and its mechanistic link to cancer. We have previously shown that PNC prevalence reduction is a valid strategy to identify compounds that can be used to study the structure and function of the PNC. It is necessary, however, to create a screening platform that is able to test a large number of compounds in an automated fashion. Here we report the development and robustness of an automated whole-cell phenotypic image-based screening assay that is capable of identifying such compounds.
PNC High Content Imaging Assay Procedure: 1. Cells at a density of 75-90% confluency in T175 flasks were harvested using 7 ml TrypLE Express cell dissociation reagent. After dissociation (5 minutes room temperature incubation) 10 ml of complete media was added to the TrypLE/cell suspension. The liquid was transferred to a 50 ml Conical tube and cells were pelleted at 1000 RPM for 5 min. Supernatant was removed and cells were resuspended to a final density of 150-200 cells/ul in complete media. 2. Cells were plated in 5 ul volume (750-1000 cells/well) into 1536 well Black uclear Aurora Low Base plates and allowed to recover and adhere at 37 C in a humidified 5% CO2 incubator for 4 hours. 3. After 4 hour incubation, compound libraries (23 nl of […] in columns 5-48) were transferred to the plates in duplicate using a 1536 well pintool. Camptothecin positive control (59 uM final) was added to column 2 and 1:3 dilutions of camptothecin was added to column 3. DMSO negative controls were present in columns 1 and 4. 4. After a 16 hour incubation in the 37 C incubator, cells were fixed by the addition of 4 ul of 6% EM grade paraformaldehyde (containing 0.1% triton X 100) directly to the cells. The plates were incubated at room temperature for 20 minutes. The liquid was removed using a 32 channel Kalypsys aspirator and the fixed cells were washed twice with 5 ul PBS followed by a final addition of 5 ul PBS containing 1 ug/ml Hoechst 33342. 5. Fixed plates were sealed and sotred at 4C until imaged. 6. Plates were imaged on an InCell 1000 automated microscope using a 20 x objective, a standard FITC filter set, no camera binning, and an exposure time of ~100-150 msec/well. 7. Data analysis. PNC prevalence was determined using the Multitarget analysis module from InCell Workstation software (V3.5 ) and analysis was run on a quad core workstation using the Incell Developer Toolbox (V1.7). […]

| Compound | activity change (PNC), negative = inhibition |
| --- | --- |
| COc1ccccc1/C=N\Nc1cc(C)nc(-n2nc(C)cc2C)n1 | -20.8% |
| CCOC(=O)/C(=N\Nc1cc(Cl)ccc1Cl)N1CCN(C)CC1 | -27.3% |
| COCC(=O)Nc1cc(C(=O)OC)cc(C(=O)OC)c1 | 0.32% |
| Brc1ccc(OCCn2ccnc2)cc1 | -118% (active) |
| CCOC(=O)c1[nH]c2c(c1-c1ccccc1)C(=O)CC(c1ccc(Cl)cc1)C2 (stereo not drawn) | 35.7% |
| O=C(Cn1c(-c2ccccn2)nc2ccccc21)NCCN1CCOCC1 | 42.9% |
| Cc1ccccc1-c1nnn(CC(=O)c2ccc(S(=O)(=O)N3CCCC3)cc2)n1 | -100% (active) |
| CN(C)S(=O)(=O)c1cc(NC(=O)CN2C(=O)NC3(CCCc4ccccc43)C2=O)ccc1Cl (stereo not drawn) | 71.5% |
| CO/N=C(\N)c1ccc([N+](=O)[O-])cc1 | 28.8% |
| CC(=O)Oc1cccc(N2C(=O)C3CC=C(Cl)CC3C2=O)c1 (stereo not drawn) | -0.248% |
| O=S(=O)(/N=C(/Nc1ccccn1)c1ccccc1)c1ccc(Cl)cc1 | -25.2% |
| CCOC(=O)c1c(NC(C)=O)sc2c(O)c(Br)ccc12 | -80.8% (active) |
| Cc1nn(Cc2ccc(F)cc2)c(C)c1NC(=O)c1cccnc1Cl | -102% (active) |
| Cc1cc(Nc2ccccc2)nc(N)n1 | -28.7% |
| CCc1ccc2c(c1)C(c1ccc([N+](=O)[O-])cc1)=NNC(c1ccccc1)=N2 | 34.2% |
| Cc1ccc(S(=O)(=O)N(CC(=O)Nc2cccc([N+](=O)[O-])c2)Cc2ccc(Cl)cc2)cc1 | 34.5% |
| COc1cccc(N2C(=O)CC(N3CCN(S(=O)(=O)c4ccccc4)CC3)C2=O)c1 (stereo not drawn) | -19.9% |
| COc1ccccc1N(C(=O)Cn1nnc2ccccc21)C(C(=O)NCc1ccco1)c1ccc(C)o1 (stereo not drawn) | 20.9% |
| OC(COc1ccc2ccccc2c1)CN1CCOCC1 (stereo not drawn) | 13% |
| S=C(NCc1ccc(Cl)cc1)NC1CCCCC1 | 32.1% |
| COc1ccc(C(=O)N2CC3(C)CC2CC(C)(C)C3)cc1OC (stereo not drawn) | -104% (active) |
| COc1ccc(C(C(=O)NC2CCCCC2)N(C(=O)Cc2c[nH]c3ccccc23)c2ccccc2)cc1OC (stereo not drawn) | 32.6% |
| Cc1ccc(NN=C2C(=O)OC(C)(C)OC2=O)c(C)c1 | 57.8% |
| CC(OC(=O)CNS(=O)(=O)/C=C/c1ccccc1)C(=O)Nc1ccc(S(=O)(=O)N2CCCC2)cc1 (stereo not drawn) | 64.4% |

| Compound | activity change (PNC), negative = inhibition |
| --- | --- |
| Cc1cccc(NC(=O)C2CC(=O)OC23CCCC3)c1 (stereo not drawn) | -100% (active) |
| Cc1ccc(Cc2cnc(N)s2)o1 | -17.8% |
| Cc1ccsc1C(=O)N/N=C/c1ccc([N+](=O)[O-])cc1 | -4.41% |
| Cc1ccc(SCC(=O)Nc2ncc(C)s2)cc1 | 34.4% |
| COC(=O)c1ccc(CSc2nc3ccccc3c(=O)n2-c2cccc(OC)c2)o1 | 7.85% |
| Cc1ccc(C)c(NC(=O)CCC(=O)NNC(=O)c2cccs2)c1 | 30.9% |
| CCc1ccc(C2C(C#N)=C(N)Oc3n[nH]c(CC(=O)OC)c32)cc1 (stereo not drawn) | 18.8% |
| CC1(C)CC(=O)C(N=Nc2ccc(S(=O)(=O)N3CCCCCC3)cc2)=C(O)C1 | 24.1% |
| COc1ccc(N2CCN(C3CC(=O)N(c4ccc5c(c4)OCCO5)C3=O)CC2)cc1 (stereo not drawn) | -84.9% (active) |
| O=C(Nc1ccccc1)c1ccc2nsnc2c1 | -106% (active) |
| O=C(COC(=O)/C=C/c1nc2ccccc2s1)Nc1ccccc1Oc1ccccc1 | -108% (active) |
| CCOC(=O)C1=C(C)N=C2c3ccccc3C(=O)C2C1c1ccc(Br)cc1 (stereo not drawn) | -24.2% |
| Cc1cc(C)nc(N2CCN(c3ncnc4c3oc3ccccc34)CC2)n1 | -114% (active) |
| COc1cc(NC(=O)N2CCOCC2)cc(OC)c1 | 29.1% |
| COc1cc(C2C(N3C(=O)c4ccccc4C3=O)C(=O)N2c2ccc(C)c(C)c2)cc(OC)c1OC (stereo not drawn) | 31.7% |
| CCCCC(=O)N/N=C(\C)CC(=O)Nc1cc(Cl)ccc1OC | 41.6% |
| Cn1cc([N+](=O)[O-])c(C(=O)Nc2cnn(Cc3ccc(F)cc3)c2)n1 | -17% |
| Cc1ccc(SCC(=O)Nc2ccc3c(c2)OCCO3)cc1 | 36.7% |
| O=[N+]([O-])c1cc(S(=O)(=O)N2CCCC2)ccc1NN=C1CCCC1 | 27.5% |
| Cc1ccc(C(C)(C)C)c(OCCCCN2CCCC2)c1 | -12.5% |
| CCc1ccc(N2CC(C(=O)NC3=NCCS3)CC2=O)cc1 (stereo not drawn) | 10.4% |
| CC(=O)c1sc(N/N=C\c2ccc(C)cc2)nc1C | 25.4% |
| CC(C)NC(=S)N1CCN(C(c2ccccc2)c2ccccc2)CC1 | 12% |
| COc1ccc(C2CC(=O)Nc3cc(C)c(C)cc32)c(OC)c1OC (stereo not drawn) | -26.4% |

| Compound | activity change (PNC), negative = inhibition |
| --- | --- |
| Cc1ccc(NC(=O)NC(=O)N(C2CCCCC2)S(=O)(=O)c2ccccc2)cc1 | 8.69% |
| NC(=O)COc1ccc2c3c(c(=O)oc2c1)CCCCC3 | -10.3% |
| CC1CCN(c2ccc(S(=O)(=O)Nc3cc(C(=O)O)cc(C(=O)O)c3)cc2[N+](=O)[O-])CC1 | -0.23% |
| COc1ccc(-c2cc(C(=O)NC(Cc3c[nH]c4ccccc34)C(=O)O)c(C)o2)cc1OC (stereo not drawn) | 41% |
| Cc1ccccc1Nc1nc(N)nc(CSc2ccccc2)n1 | -3.06% |
| Cc1ccc(NC(=O)c2oc(=O)c3ccccc3c2-c2ccccc2)c(C)c1 | 36.6% |
| CCCCOc1ccc(C(=O)NN2CCN(C)CC2)cc1 | 15.4% |
| COc1ccccc1NC(=O)C1=C(C)Nc2ncnn2C1c1ccc(C)o1 (stereo not drawn) | -27.1% |
| C=CCNC(=O)/C=C/c1ccc(C(C)C)cc1 | 29.5% |
| COc1cccc(/C=N/Nc2ncc(C(F)(F)F)cc2Cl)c1O | -85.6% (active) |
| CC(O)c1nc2ccccc2n1Cc1ccc([N+](=O)[O-])cc1 (stereo not drawn) | 9.78% |
| c1ccc(-c2nnc(SCc3nc4ccccc4[nH]3)o2)cc1 | 25.5% |
| O=C(/C=C/c1cccc([N+](=O)[O-])c1)NCCSCc1ccco1 | -113% (active) |
| CC(=O)Nc1ccc(NC(=O)C(C)OC(=O)c2ccccc2C(=O)c2ccc(Cl)c([N+](=O)[O-])c2)cc1 (stereo not drawn) | 14.8% |
| Cc1ccc(N(C(=O)c2ccc(CN3CCOCC3)o2)C(C(=O)NCCC(C)C)c2cccs2)c(C)c1 (stereo not drawn) | 4.19% |
| Cc1ccc(S(=O)(=O)/N=C(/Nc2ccccn2)c2ccc(Cl)cc2)cc1 | -85% (active) |
| COc1cc2c(cc1OC)CN(C(=O)c1ccc(S(=O)(=O)N3CCCCCC3)cc1)CC2 | -8.24% |
| COc1ccc(-c2cc3ccc(OCc4nn[nH]n4)cc3oc2=O)cc1 | -119% (active) |
| O=C(CCc1nc2ccccc2c(=O)[nH]1)OCC(=O)c1cccc(Cl)c1 | 9.28% |
| Cc1ccc(SC(=O)COc2ccc(C)c(C)c2)cc1 | -106% (active) |
| CCCCN(C)C(=O)C1CCN(Cc2ccccn2)CC1 | -84.5% (active) |
| COCc1[nH]nc2c1C(C1C=CCCC1)C(C#N)=C(N)O2 (stereo not drawn) | -107% (active) |
| Cc1cccc(CC(=O)Nc2c3c(nn2-c2cccc(Cl)c2)CS(=O)C3)c1 (stereo not drawn) | -2.34% |
| COc1ccccc1N1CCN(C(=O)c2cc(-c3ccc(Cl)c(Cl)c3)on2)CC1 | 321% |

| Compound | activity change (PNC), negative = inhibition |
| --- | --- |
| COc1cc(C(=O)Nc2cc(C(F)(F)F)ccc2N2CCOCC2)ccc1O | 44.6% |
| Cc1cccc(N2CCN(C(=O)/C=C/c3ccco3)CC2)c1C | 16.7% |
| CC(C)(C)C1CCC(=NNC(=O)c2ccc(Br)o2)CC1 (stereo not drawn) | 30.8% |
| O=C(NC1CC1)c1ccc2c(c1)NC(=O)c1ccccc1S2 | 14.7% |
| CC(C)C(=O)NC(NC(=S)NC1CCS(=O)(=O)C1)C(Cl)(Cl)Cl (stereo not drawn) | -100% (active) |
| CNC(=S)N1CCN(c2ccccn2)CC1 | -10.5% |
| COCCOC(=O)C1=C(C)Nc2nc(C)nn2C1c1ccccc1 (stereo not drawn) | -12.5% |
| O=C1C2C3C=CC(C4CC34)C2C(=O)N1c1nccs1 (stereo not drawn) | 23.7% |
| CCOc1ccc(NC(=O)CSc2ncnc3c2sc2ccccc23)cc1 | 42.2% |
| Cc1cccc2cc(CN(C(=O)c3cccs3)c3ccccc3)c(=O)[nH]c12 | 29.9% |
| CCCCc1nc(NCc2ccccc2)c(C#N)c2c1CCCC2 | 225% |
| CC(=O)Nc1ccc(S(=O)(=O)N2CCN(c3ccc([N+](=O)[O-])c(NCCN4CCOCC4)c3)CC2)cc1 | -13.1% |
| CC(NC(=O)COC(=O)C1CCN(S(=O)(=O)c2ccccc2C(F)(F)F)CC1)c1ccccc1 (stereo not drawn) | -108% (active) |
| COc1cc2c(cc1/C=C1/NC(=O)N(c3ccccc3)C1=O)OCO2 | -20.8% |
| CC(NC(=O)C(=O)NN=C1CCC(C(C)(C)C)CC1)c1ccccc1 (stereo not drawn) | -5.42% |
| Cc1ccc(-n2ccc(=O)c(C(=O)O)n2)cc1 | -18.4% |
| CCCCNc1nc2c(c(=O)[nH]c(=O)n2C)n1CCOc1ccccc1 | 44.9% |
| COc1ccc(C(=O)NNS(=O)(=O)c2ccc(C)cc2)cc1 | -23.7% |
| O=C(NC(=S)NC1CCSC1=O)c1ccccc1F (stereo not drawn) | 12.8% |
| NS(=O)(=O)c1ccc(NC(=O)COC(=O)C2(c3ccc(F)cc3)CCCC2)cc1 | 50% |
| Cc1cc(C)c(C2C3=C(Nc4c2c(C)nn4-c2ccccn2)c2ccccc2C3=O)c(C)c1 (stereo not drawn) | -28.9% |
